Tat transport – E. coli Tat transport inhibition; E. coli MC4100 TorA-mCherry Tat export, fluorescence; inhibition, % at 10 µM; hit rate 0.036% among 340,000; AID 488895;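 active means mean replicate inhibition at least 50% and at least half of replicates individually reaching 50%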;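 further: exported cargo escapes ClpAP degradation while cytoplasmic cargo is degraded and loses fluorescence; 0% = median of neutral control wells and 100% = median of NaSCN control wells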
E coli growth-1 – blocks Escherichia coli growth; OD600, 23 h; active compounds read low; OD600 absorbance (no concentration beside the values); hit rate 0.21% among 330,000; AID 1053175;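 active means OD600 absorbance below the run mean of sample wells minus 3.6 SD, in any replicate, cut at about 0.56 in these data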
AddAB inh – less growth of phage-infected E. coli with AddAB | inhibition, % at 11.9 µM | E. coli expressing H. pylori AddAB, absorbance growth | hit rate 0.29% among 330,000 | AID 435030; in the data active means inhibition above about 12%;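 further: 0% = vehicle wells of infected cells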
phage Ecoli inh – E. coli growth loss with phage present. growth absorbance. inhibition, % at 11.9 µM. hit rate 0.26% among 360,000. AID 651602; in the data active means inhibition above about 11%
E coli growth-2 – reduces bacterial viability in AddAB counter-screen; E. coli V3065 growth, OD600 absorbance, 18 h; inhibition, % at 11.9 µM; hit rate 0.27% among 330,000; AID 449728;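 active means inhibition above the campaign's mean inhibition across all tested compounds plus 3 SD, cut at about 9.9% in these data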;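 further: uninfected addAB+ strain grown without phage in ampicillin broth; 0% = DMSO wells and 100% = ciprofloxacin 0.95 µg/ml wells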
AddAB conf – growth loss of T4-infected E. coli expressing H. pylori AddAB, confirmed | E. coli V3065 expressing H. pylori AddAB, T4 phage, OD; T4 phage with gene 2 nonsense mutations | shares compounds with AddAB inh | inhibition, % at 11.9 µM | hit rate 64% among 880;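 active means mean inhibition above a set limit taken from the earlier primary screen, cut at about 13% in these data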;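 further: higher means less bacterial growth since AddAB block lets phage replicate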
RecBCD counter – counter-screen: growth loss of RecBCD+ E. coli with mutant T4 phage. shares compounds with AddAB inh. AID 488955. inhibition, % at 11.9 µM. E. coli V66 + mutant T4 phage, OD growth. hit rate 73% among 880;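 active means mean inhibition above the mean of solvent-only control wells plus 3 SD, cut at about 4% in these data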;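 further: optical density read after an 18 h incubation at 37 °C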
bact viab count – counter-screen for AddAB inhibitors: inhibitors of bacterial viability. shares compounds with AddAB inh. absorbance (AddAB counterscreen). inhibition, % at 11.9 µM. hit rate 35% among 880. AID 488956; in the data active means inhibition above about 25%
Starred values were filed as active, the others as inactive; / = no result shown. Shown are actives, neighbours in structure and some others; about 0.5% of the full set was active somewhere.

SMILES	Tat transport	E coli growth-1	AddAB inh	phage Ecoli inh	E coli growth-2	AddAB conf	RecBCD counter	bact viab count
O=C(NCCC1=CCCCC1)C1CCN(C(=O)Cc2ccccc2)CC1	-10.6	0.717	97.5*	-0.1	98.2*	-1.1	1.0	0.1
O=C1NCCOC(=O)C(Cc2ccc(F)cc2)CC=CCC1CC(=O)N(CCO)Cc1ccccc1 (configuration not stated)	/	0.662	/	/	/	/	/	/
CCOC(=O)c1c(-c2ccccc2)csc1NC(=O)CCN1C(=O)c2ccccc2C1=O	1.0	0.716	4.8	3.0	-0.9	/	/	/
Nc1nn2c(-c3ccccc3)cc(=O)[nH]c2c1N=Nc1ccc(O)cc1	-1.0	0.726	18.6*	6.5	10.3*	26.6*	-0.1	6.5
COc1ccc(NC(=O)Cn2cc(C(C)=O)c3ccccc32)cc1	-1.0	0.676	15.5*	9.9	14.3*	8.6	11.9*	10.8
NN=C1CCCc2nonc21	/	0.652	/	/	/	/	/	/
Nc1nonc1C(=O)NN=Cc1cc2c(cc1Cl)OCO2	/	0.71	/	/	/	/	/	/
CC(=O)Oc1cc(O)c2c(=O)c(OC(C)=O)c(-c3ccc(OC(C)=O)c(OC(C)=O)c3)oc2c1	13.8	0.618	16.1*	/	8.5	14.1*	4.2*	9.1
COc1ccc(/C=N/NC(=S)SC)cc1OC	-1.1	/	18.2*	8.4	13.4*	44.3*	11.6*	30.1*
CC(=O)c1ccc(NC(=O)c2ccc(NC(=O)c3ccco3)cc2)cc1	2.9	0.693	3.2	/	2.4	/	/	/
CCOc1ccccc1C(=O)NN=Cc1c[nH]c2ccccc12	/	0.692	/	/	/	/	/	/
CCCNC(=O)c1ccc2c(=O)c(O)c(-c3ccsc3)[nH]c2c1	-11.0	/	17.8*	/	17.8*	12.6*	12.4*	10.9
Cc1onc(-c2ccccc2)c1C(=O)O/N=C(\N)c1ccc([N+](=O)[O-])o1	2.6	/	15.9*	-16.1	7.4	32.7*	2.8	5.7
CC(=NN=C1NC(=O)C(CC(=O)NCc2ccccc2)S1)C(C)C (configuration not stated)	/	0.675	/	/	/	/	/	/
Nc1ccc2c(c1)N1CCN=C1S2	-11.3	0.64	1.6	1.8	2.9	/	/	/
Cc1ccc(C(=O)N/C(=C\c2ccc(-c3cccc([N+](=O)[O-])c3)o2)C(=O)NCCCN(C)C)cc1	-3.2	0.722	-2.0	0.0	-1.5	/	/	/
COCC1CCN(Cc2nc(COc3ccccc3)no2)C1 (configuration not stated)	4.7	0.709	32.2*	-0.8	32.8*	-4.8	-1.1	-5.0
O=C1C=C(O)c2c(O)cc(O)c(O)c2C1=O	22.4	0.771	13.4*	10.5	8.7	14.2*	9.8*	14.4
O=C1C2C(c3ccc(F)cc3)N3C(=O)N(c4ccc(C(F)(F)F)cc4)C(=O)[C@@]3(Cc3ccccc3)C2C(=O)N1C1CCCCC1 (some centres not stated)	/	0.709	/	/	/	/	/	/
Cc1c(Cl)cccc1NC(=S)NCc1ccccc1Cl	19.8	0.695	18.0*	4.5	5.3	17.4*	22.5*	18.5
CC(O)C1CN=C(N)N1CC(C)(C)C (configuration not stated)	/	0.7	/	/	/	/	/	/
COc1ccccc1-c1n[nH]c2c1C(C)CCC2C(C)C (configuration not stated)	/	0.689	/	/	/	/	/	/
CC(=NO)c1cc(Cl)cc(Cl)c1O	/	0.595	/	/	/	/	/	/
CCOc1ccc(Cc2onc3c2C(=O)CCC3)cc1OCC	6.0	0.706	98.6*	2.8	96.9*	-1.2	0.1	-0.1
CC(/C=C/c1ccccc1)=NNC(=O)c1cc(C)[nH]n1	/	0.67	/	/	/	/	/	/
SMILES	Tat transport	E coli growth-1	AddAB inh	phage Ecoli inh	E coli growth-2	AddAB conf	RecBCD counter	bact viab count
CC1OC(OCC2OC(Oc3cc(O)c4c(=O)cc(-c5ccc(O)c(O)c5)oc4c3)C(O)C(O)C2O)C(O)C(O)C1O (configuration not stated)	/	0.697	/	/	/	/	/	/
O=C(Nc1ncccn1)c1ccc([N+](=O)[O-])o1	6.5	0.49*	59.8*	13.5*	9.2	95.9*	5.6*	18.2
COc1ccc(NC(=O)Nc2ccc(F)cc2F)c(C)c1	-6.3	0.697	0.8	2.1	0.1	/	/	/
CC1c2cccc(O)c2C(O)=C2C(=O)[C@]3(O)C(O)=C(C(N)=O)C(=O)C(N(C)C)C3C(O)C21 (some centres not stated)	/	0.0645*	/	/	/	/	/	/
Oc1ccc(C=NNC(=S)Nc2cccnc2)cc1	/	0.667	/	/	/	/	/	/
Cc1cc(C)nc(SCc2ccc(C(=O)N/N=C/c3cccc(O)c3O)cc2)n1	7.7	/	12.4*	4.9	6.9	-0.5	5.0*	-2.9
CCCC(=O)NC(c1ccccc1Cl)c1ccc2cccnc2c1O (configuration not stated)	1.8	/	33.9*	25.9*	34.7*	29.4*	27.0*	25.7*
c1ccc2c3c([nH]c2c1)-c1[nH]ncc1CC3	-8.6	0.604	3.6	0.3	0.1	/	/	/
CCOc1ccc(CN(C)Cc2cc(=O)oc3cc(C)c(Cl)cc23)cc1	3.2	0.685	20.2*	2.0	15.1*	-0.9	-0.7	-3.5
O=C1NCCO1	-0.5	/	100.2*	3.6	101.4*	0.4	-0.5	-3.0
O=C(Nc1ccc(C2=NCCN2)cc1)c1ccc(C(=O)Nc2ccc(C3=NCCN3)cc2)c([N+](=O)[O-])c1	63.5*	/	27.2*	9.8	24.6*	86.1*	28.9*	28.4*
CC(C)CC1CN=C(Nc2ccccc2)N1CC1CCCC1 (configuration not stated)	/	0.68	/	/	/	/	/	/
COc1ccc2c(c1)C1C(CO2)C(c2ccccc2)[C@]2(C)C(=O)Nc3ccccc3C(=O)N12 (some centres not stated)	/	0.718	/	/	/	/	/	/
O=C(CSc1ccc(-c2ccccn2)nn1)Nc1ccc(F)c(F)c1	17.0	0.691	13.8*	8.2	14.2*	6.6	9.7*	7.1
O=c1c2ccccc2[nH]c2ccc(F)cc12	-2.8	0.612	14.5*	10.4	10.1*	7.1	8.8*	3.2
CC(NC(=O)CN1CCOCC1)c1ccc(F)cc1 (configuration not stated)	-5.1	0.65	14.7*	0.7	15.9*	2.5	0.0	-1.7
COc1cccc(C2=CC(=O)CC(c3ccc(OC)c(OC)c3)C2)c1 (configuration not stated)	/	0.68	/	/	/	/	/	/
O=C(NN=Cc1cc([N+](=O)[O-])ccc1O)c1cccc2cc[nH]c12	/	0.712	/	/	/	/	/	/
COc1ccc(C=NN(C(C)=O)c2nc(-c3ccc(C)cc3)cs2)cc1	/	0.78	/	/	/	/	/	/
CC(=NNC(=O)c1c(C)nc2ccccn12)c1cccc([N+](=O)[O-])c1	/	0.703	/	/	/	/	/	/

High-throughput results from PubChem BioAssay.
